In the library only some 3.3% were active in any assay of this set; here they are far more common.
FLuc inh: firefly luciferase inhibition; purified firefly luciferase, luminescence, 8 min; Potency, µM (series often up to 57.1 µM), for the others: at the top dose activity change, negative = inhibition, usual class: inhibitors; 2.2% of 72,000 active; AID 411; note: potency is the fitted concentration of half-maximal effect; % is set by controls: 0 for no effect and ±100 for the full control effect; nearly all actives have a fitted effect of over 40% in size
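Titration-based qHTS; buffer 50 mM imidazole pH 7.2, 50 mM KCl, 7 mM MgCl2, 10 uM ATP, 0.01% Tween 20, 0.05% BSA; luciferase/luciferin detector mix added after compound; 8 min, ambient; luminescence.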
HBB splicing: alters splicing of the hemoglobin beta chain. HBB splicing reporter cell assay, activation; EGFP reporter with mutant IVS2-654 intron; response scale: normalised to 500 nM splice-correcting PNA. Potency, µM (series often up to 46.1 µM), for inactives: top-dose activation, actives largely listed as activators. 0.06% of 65,000 active. AID 925; note: potency is the fitted concentration of half-maximal effect; 0% is about no effect
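Compounds were applied for 2 days to HeLa EGFP-654 cells, 500/well in Optimem with 2% FCS. The reporter's EGFP is disrupted by mis-splicing of beta-globin intron IVS2-654. Readout: summed well GFP fluorescence from 488 nm laser scanning; reference was 500 nM antisense […] 654 PNA.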
UbGFP stabilizer: proteasome inhibitors stabilizing ubiquitin-GFP reporter. Ubiquitin-GFP reporter cells, proteasome inhibition, GFP fluorescence; response scale: untreated = 0%, 10 µM MG-132 = 100%. Potency, µM (titrated, usually from 45.9 µM), inactives show at the top dose activation (GFP accumulation), actives largely listed as activators. 67,000 tested, under 10 active; active = well fitted activation curve with a large enough effect, not every such curve was filed as active; inconclusive = small, poorly fitted or top-dose-only effect, or another doubt; inactive = no such curve, though single readings can be large or run the other way; note: potency is the fitted concentration of half-maximal effect
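Proteasome blockade was scored as a rise in GFP-expressing U2OS cells carrying a ubiquitin(G76V)-GFP construct, imaged after 4 hr compound treatment at 37 °C across a 46 uM–2.9 nM series.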
GBA mod: human lysosomal glucosylceramidase modulation; P04062; purified enzyme, resorufin glucoside fluorescence (screen aimed at inhibitors), 20 min; Potency, µM; 1.1% of 48,000 active; AID 360; in the data active = potency below about 15 µM; inconclusive = mostly about 16 µM to 33 µM;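 note: potency is the fitted concentration of half-maximal effect; the screen sought inhibitors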
Target sequence (P04062 whole entry, looked up): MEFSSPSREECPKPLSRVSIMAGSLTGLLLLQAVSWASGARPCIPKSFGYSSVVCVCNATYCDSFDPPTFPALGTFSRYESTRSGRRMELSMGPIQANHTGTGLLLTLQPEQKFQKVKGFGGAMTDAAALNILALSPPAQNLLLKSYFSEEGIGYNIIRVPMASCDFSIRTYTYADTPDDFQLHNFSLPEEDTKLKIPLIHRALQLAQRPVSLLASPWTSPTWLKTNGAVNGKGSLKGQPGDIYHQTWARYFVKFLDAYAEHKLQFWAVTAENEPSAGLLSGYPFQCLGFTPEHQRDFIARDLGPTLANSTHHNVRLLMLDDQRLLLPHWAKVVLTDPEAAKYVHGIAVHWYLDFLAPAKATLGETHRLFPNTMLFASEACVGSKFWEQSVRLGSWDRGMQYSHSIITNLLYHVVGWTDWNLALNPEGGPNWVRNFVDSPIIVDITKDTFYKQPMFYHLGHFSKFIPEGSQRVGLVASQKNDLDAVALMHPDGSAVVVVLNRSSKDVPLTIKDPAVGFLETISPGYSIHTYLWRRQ
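Wild-type enzyme at 0.2 nM final in 50mM citric acid/KH2PO4, 10mM sodium taurocholate, 0.01% tween-20, pH 5.9, with resorufin beta-D-glucopyranoside at 30 uM final. Compounds titrated, 20 min at RT, red fluorescence read; AC50 from titration.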
Epigenetic mod: epigenetic GFP locus derepression in mouse cells. mouse C127i GFP locus derepression, cytometry, 30 h. Potency, µM (highest dose often 46.1 µM), for inactives: at the top dose GFP derepression (activation). 0.09% of 68,000 active. AID 597; note: % of control where 0% means no effect
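Locus derepression in mouse mammary C127i cells whose integrated CMV-GFP reporter is normally silent; GFP expression after 30 h compound treatment was quantified by counting fluorescent cells.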
PK Bst: alters activity of Bacillus stearothermophilus pyruvate kinase; purified pyruvate kinase, luminescence ATP production; ribose 5-phosphate activator present at AC10; Potency, µM; 1.2% of 51,000 active; AID 361; in the data active = potency below about 11 µM; inconclusive = mostly about 12 µM to 25 µM;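 the screen sought inhibitors and activators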;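 note: potency is the fitted concentration of half-maximal effect; scaled between full activation by ribose 5 phosphate and full inhibition by luteolin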
Starred values were filed as active, the others as inactive; [ ] = remark or other dose. Unless noted, calls come from the whole dose curve; as a rule, active = well fitted curve in the direction sought with a large enough effect; inconclusive = small, poorly fitted or top-dose-only effect, or another doubt; inactive = no such curve, though single readings can be large; an effect the other way counts as inactive or inconclusive.

COC(=O)c1sccc1NC(=O)c1cc2c(s1)CCCC2 was read as FLuc inh 20µM*, HBB splicing 0%, UbGFP stabilizer -3% and Epigenetic mod 0%.
Screening CS(=O)(=O)N1CCCC(C(=O)NCc2ccccc2Cl)C1 (stereo not given) returned FLuc inh 0%, HBB splicing -1%, UbGFP stabilizer -7%, GBA mod >77, Epigenetic mod -3% and PK Bst >57.
For N#CC1=C(N)N(c2ccccc2)C2=C(C(=O)CCC2)C1c1ccsc1 (stereo not given) the results were FLuc inh -1%, HBB splicing 0%, UbGFP stabilizer -3%, GBA mod 15*, Epigenetic mod 2% and PK Bst >57.
For CC(=O)N1CCN(c2ccc(NCc3ccccc3)cc2)CC1 the results were FLuc inh -3%, UbGFP stabilizer -5%, GBA mod 13*, Epigenetic mod 0% and PK Bst >57.
`O=C(Nc1cccc(-c2cn3ccccc3n2)c1)c1cnccn1` gave FLuc inh 4µM*, UbGFP stabilizer -2% and Epigenetic mod 0%.
`CCOC(=O)N1CC=C2C(C#N)=C(N)C(C#N)(C#N)[C@H](c3ccccc3OCC)[C@H]2C1` gave FLuc inh 0%, HBB splicing 1%[0.369 µM], GBA mod 8.5*, Epigenetic mod 26% and PK Bst >57.
`COc1ccccc1Nc1nc2ccccc2[nH]1` gave FLuc inh 13µM*, HBB splicing -1%[57.5 µM], UbGFP stabilizer -1%, GBA mod >77 and Epigenetic mod 0%.
Screening NCCC[C@@H](CC(=O)N[C@@H]1CCCC[C@H]1C(=O)N[C@H](CC(=O)N[C@@H](CCC(=O)O)CC(=O)O)Cc1c[nH]c2ccccc12)NC(=O)C[C@H](CO)NC(=O)[C@@H]1CCCC[C@H]1N returned HBB splicing 5%.
`O=C(Cc1ccccc1)Nc1ccc(NC(=O)c2ccco2)nc1` gave FLuc inh -11%, UbGFP stabilizer 3%, GBA mod >77, Epigenetic mod 2% and PK Bst >57.
Screening COC(=O)C1CC1C(NC(=O)[C@H]1CCCCN1)c1ccccc1 (stereo not given in full) returned HBB splicing -1%.
Screening O=C(O)CCCC[C@@H]1SC[C@H]2NC(=O)N[C@H]12 returned FLuc inh 2%[11.4 µM], UbGFP stabilizer -2% and Epigenetic mod 0%[9.22 µM].
Screening COc1ccc(C(NC(C)=O)c2ccc3cccnc3c2O)c(OC)c1 (stereo not given) returned FLuc inh 1%, HBB splicing -2%, UbGFP stabilizer -3% and Epigenetic mod 13µM*.
CC(Sc1ccc2c(c1)OCCO2)C(=O)Nc1ccc2c(c1)OCO2 (stereo not given) was read as FLuc inh 1%, HBB splicing -2%, UbGFP stabilizer 2%, GBA mod 15*, Epigenetic mod -4% and PK Bst >57.
Screening O=C(NCc1cccnc1)c1c[nH]c2cc3c(cc2c1=O)OCCO3 returned FLuc inh 13µM*, HBB splicing 0%[57.5 µM], UbGFP stabilizer 1%, GBA mod >77, Epigenetic mod 1% and PK Bst inactive.
Screening O=C(Oc1ccc2ccccc2c1)c1ccco1 returned FLuc inh -20%, HBB splicing 3%, UbGFP stabilizer -5% and Epigenetic mod 3%.
`c1ccc2c(c1)[nH]c1nc(SCCN3CCOCC3)nnc12` gave FLuc inh -12%, HBB splicing -1%, UbGFP stabilizer 3%, GBA mod inconclusive and Epigenetic mod 0%.
Screening O=C(NCc1nc2ccccc2[nH]1)c1ccco1 returned FLuc inh 0%, HBB splicing -5%[57.5 µM], UbGFP stabilizer -7%, GBA mod >77, Epigenetic mod 0% and PK Bst >57.
Screening O=C(CSc1ccc(-c2nc3ccccc3[nH]2)cn1)N1CCN(C(=O)c2ccco2)CC1 returned FLuc inh 20µM*, HBB splicing -4%, UbGFP stabilizer 3%, Epigenetic mod 1% and PK Bst inactive.
`O=C(O)CC(NC(=O)c1ccccc1NC(=O)c1ccccc1)C(=O)O` (stereo not given) gave FLuc inh -6%, HBB splicing 0%[9.22 µM], UbGFP stabilizer 1% and Epigenetic mod -2%.
Screening COc1ccccc1N1CCN(S(=O)(=O)c2ccc(Cl)s2)CC1 returned FLuc inh 0%, HBB splicing 3%, UbGFP stabilizer -4%, GBA mod >77, Epigenetic mod 0% and PK Bst 11*.

Screening data (PubChem)
